A selection: hits, their analogues and other compounds. The true share with any hit is near 3.2%.
p53 reactivator = restores transcriptional activity of mutant p53; H1299 p53-A138V BP100-luciferase reporter, luminescence, 24 h; Potency, µM (series often up to 92.2 µM), inactives show at the highest dose activity change, positive = activation, usual class: activators; 320,000 tested, 0.063% active; AID 504706; further: potency means the concentration at half of the fitted maximal effect; % of control where 0% means no effect; nearly all actives have a fitted effect of over 45% in size
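p53-null H1299 cells stably carrying temperature-sensitive p53-A138V and a BP100-luciferase reporter were pinned with compounds (4-point, 1:5 series) and held 24 hrs at 37 deg C. Luminescence was read 10 min after detection reagent.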
IL-2 act = IL-2 activation | IL-2 activation reporter assay, cell-based qHTS; stimulated with anti-CD3/CD4/CD28 beads; in transgenic mouse T cells | activation, % (series mostly up to about 46 µM) | 360,000 tested, 0.065% active; in the data active means activation above about 50%; inconclusive means mostly about 30% to 49%; further: 0% is about no effect
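Quantitative HTS in unstimulated transgenic mouse T cells, with memory T cells as non-tolerant control and PMA/ionomycin as tolerance-bypass control. Compound pretreatment lasted 60 minutes before 18 h bead stimulation; EGFP/DsRed fluorescence read.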
A549 viability = A549 cytotoxicity, counter-screen for Nrf2 inhibitors | A549 ARE-Fluc cells, CellTiter-Fluor viability, 18-24 h | Potency, µM (top dose mostly 46 µM), for the others: top-dose activity change, negative = cytotoxicity, actives largely listed as inhibitors | 390,000 tested, 0.16% active | AID 504648; further: potency means the concentration at half of the fitted maximal effect; on the % scale 0 is the no-effect control and ±100 the full control effect
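A549 ARE-Fluc cells in 5% FBS OPTI-MEM, 5000 cells/well, rested 2 h then exposed to compounds in concentration-response for 18-24 h at 37 °C. Viability by CellTiter-Fluor fluorescence (Ex 405/Em 525) after 30 min; luciferase luminescence (BugLite, 15 min, RT) read afterwards.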
Nrf2 inh = inhibitors of Nrf2 signaling. Potency, µM (doses to about 46 µM), for inactives: top-dose activity change, negative = inhibition, most hits filed as inhibitors. 360,000 tested, 2.1% active. A549 ARE-Fluc reporter, luciferase luminescence, 18-24 h; further: potency means the concentration at half of the fitted maximal effect; on the % scale 0 is the no-effect control and ±100 the full control effect; nearly all actives have a fitted effect of over 60% in size
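Cells were seeded and rested 2 h, then exposed to compounds for 18-24 h. CellTiter-Fluor was read first as a viability measure. BugLite was added 15 min before the final luminescent read of ARE-luciferase activity in A549 cells.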
Nrf2 ARE act = activators of Nrf2 (ARE) signaling; AREc32 ARE-luciferase reporter (MCF7-derived line), luminescence, 24 h; Potency, µM (top dose mostly 46.1 µM), without a hit: top-dose activation, most hits filed as activators; 410,000 tested, 0.31% active; AID 624171; further: potency means the concentration at half of the fitted maximal effect; % of control where 0% means no effect; nearly all actives have a fitted effect of over 65% in size
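AREc32 cells carrying an ARE-driven firefly luciferase reporter were seeded at 1000 cells/well in OPTI-MEM with 5% FBS, then exposed to compound for 24 hr at 37 deg C. Luminescence was read with Steady-Glo after 30 min at RT.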
BRCA1 expr act = increases BRCA1 expression; MCF7-BRCA1-FFLuc reporter, luminescence, 48 h; response scale: scaled: vehicle 0%, 10 µM genistein 100%; Potency, µM (highest dose often 46.1 µM), for inactives: at the highest dose activation, usual class: activators; 380,000 tested, 1.1% active; further: potency means the concentration at half of the fitted maximal effect; nearly all actives have a fitted effect of over 80% in size
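Using MCF7 cells harboring a BRCA1 firefly luciferase reporter, plated 2 h before compound pinning, the screen measured luminescence after 48 h incubation. Responses were normalized to DMSO and 10 microM genistein, then fitted for concentration-effect.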
The depositor's hits bear a star; u = inconclusive; x = not tested or not shown; [ ] = remark or other dose. Unless noted, the call rests on the fitted dose curve; in most records, active means well fitted curve in the direction sought with a large enough effect; inconclusive means small, poorly fitted or top-dose-only effect, or another doubt; inactive means no such curve, though single readings can be large; an effect the other way counts as inactive or inconclusive.

SMILES	p53 reactivator	IL-2 act	A549 viability	Nrf2 inh	Nrf2 ARE act	BRCA1 expr act
CC(=O)Nc1c(C)nn(-c2ccccc2)c1N1CCC(C(=O)NCc2ccc(F)cc2)CC1	x	x	-5%	x	0%	x
O=C(O)c1cc(N(Cc2ccccc2O)Cc2ccccc2O)ccc1O	x	x	-6%	-8%	x	x
Nc1ccc2nc(-c3ccccn3)[nH]c2c1	u	1	0%	x	8%	11µM*
O=c1[nH]nc(Cc2ccc(-c3cccc(Cl)c3)o2)c2ccccc12	-2%	-4	-17%	21µM*	5%	-62%
CCOC(=O)N1CCN(C(=O)c2ccc(NS(=O)(=O)c3ccc(F)cc3)cc2)CC1	-2%	-1	-2%	16µM*	-1%	-2%
CCn1c(SCC(=O)Nc2nc3ccccc3s2)nc2c(c1=O)SC(C)C2 (configuration not stated)	-1%	0	u	x	6%	-47%
O=S(=O)(Nc1cccc(-c2ccc(N3CCCCCC3)nn2)c1)c1ccccc1F	u	7	-9%	3%	3%	13µM*
Cc1ncc(C(=O)Nc2ccccc2)[nH]1	x	0	1%	u	0%	2.8µM*
Cc1ccc(C)c(-n2nnnc2SCC(=O)NCCC2=CCCCC2)c1	3%	0	x	18µM*	2%	6%
Cn1cc([N+](=O)[O-])c(C(=O)Nc2ccc(-c3nc4ccccc4o3)cc2)n1	u	0	0%	0%	5µM*	-88%
CS(=O)(=O)Nc1ccc(N2CCN(c3ccc(C(F)(F)F)cn3)CC2)nc1	-3%	1	-7%	7.3µM*	-1%	-37%
O=C(N/N=C1\CCCc2ccccc21)c1ccccc1Cl	12%	-3	1%	u	3%	10µM*
CCSc1nc2sc3c(c2c(=O)n1-c1ccc(OC)cc1)CCN(C)C3	-1%	2	-2%	23µM*	0%	-1%
C=CCn1cccc(C(=O)Nc2ccc(Cl)cc2)c1=O	12%	0	-1%	u	9%	5.6µM*
N=c1ccn2c(n1)O[C@H]1[C@@H](CO)[C@H](O)O[C@H]12	-4%	0	-6%	u	0%	-19%
N#Cc1cccc(-c2csc(C(O)c3ccc(F)cc3)n2)c1 (configuration not stated)	x	2	x	x	1%[9.22 µM]	7.9µM*
N#C/C(=C\c1ccccn1)c1nc2ccccc2s1	u	6	-1%	u	18µM*	-27%
COc1ccccc1/C=C1\SC(=S)N(CCC(=O)NCCCN2CCOCC2)C1=O	10%	-3	23µM*	u	27%	27%
CCC1Oc2ccc(C)cc2N(CC(=O)NCCc2ccccc2)C1=O (configuration not stated)	x	x	1%	x	-1%	x
O=C(Nc1ccc(S(=O)(=O)N2CCCCC2)cc1)c1ccncc1	-1%	-2	-1%	u	0%	-30%
O=C(CSc1nc2ccccc2c(=O)n1CCCN1CCOCC1)Nc1cccc(S(=O)(=O)N2CCCCCC2)c1	-13%	-3	u	23µM*	2%	-74%
CCOc1ccccc1C(=O)N1CC(=O)Nc2ccc(C)cc2C1c1ccccc1 (configuration not stated)	x	x	1%	0%[9.27 µM]	1%	x
COc1ccc(NC(=O)CCc2c(C)nc3cc(-c4cccc(F)c4)nn3c2C)cc1Cl	x	x	9%	u	0%	-29%
O=C1c2ccccc2C(=O)N1c1cccc2ccncc12	x	x	5%	6%	x	x
O=C(Cn1nnc(-c2ccccc2F)n1)N1CCCCC1	15%	0	1%	u	0%	8.9µM*
SMILES	p53 reactivator	IL-2 act	A549 viability	Nrf2 inh	Nrf2 ARE act	BRCA1 expr act
COCCN(Cc1cc2cc3c(cc2nc1Cl)OCO3)C(=O)Nc1ccccc1OC	-1%	0	13%	6%	0%	-60%
COc1cc2c3nnc(-c4ccc(F)cc4)c-3cn(Cc3ccccc3F)c2cc1OC	u	87*	-7%	-4%	u	-2%
O=C(/C=C/c1cccs1)c1ccc(Br)cc1	15%	0	-9%	-2%	u	36%
COCCN(Cc1cc2cc3c(cc2nc1Cl)OCO3)C(=O)Nc1ccc(F)cc1	-2%	-1	-5%	13µM*	0%	-58%
COCC(C)n1c(C)cc(C(=O)COc2ccc(N(C)S(=O)(=O)c3ccc(NC(C)=O)cc3)cc2)c1C (configuration not stated)	-10%	-1	2%	-7%	10%	-36%
COc1cc(C)nc(N2CCCC(C(=O)NC3CCC(C)CC3)C2)n1 (configuration not stated)	u	0	-1%	u	3%	3.5µM*
Cc1ccc(NC(=O)c2ccc(S(=O)(=O)NCc3ccco3)cc2)cc1	-2%	0	8%	u	3%	-1%
Cc1ccc(CSc2nnc(-c3cccnc3)o2)cc1	8%	-2	11%	2%	3%	46%
Cn1nnnc1Sc1ncnc2scc(I)c12	x	x	u	-23%	x	x
COC(=O)CSc1nc2cc(C)ccc2cc1C#N	x	103*	0%	u	5%	u
COCCn1c(=S)[nH]c2cc(C(=O)N3CCN(c4cccc(Cl)c4)CC3)ccc2c1=O	-3%	-2	u	21µM*	3%	-29%
c1ccc(-c2noc(C34CC5CC(CC(C5)C3)C4)n2)nc1	u	2	-14%	u	0%	3.5µM*
Cc1ccc(NC(=O)CN(C)C(=O)c2ccc(NS(=O)(=O)c3cccc([N+](=O)[O-])c3)cc2)cc1	11%	0	5%	-20%	0%	5%
COc1c2ccoc2nc2c(OC)cccc12	6%	-1	12%	10%	0%	25µM*
CCN(CC)S(=O)(=O)c1cccc(NC(=O)Nc2cccc(C(F)(F)F)c2)c1	-15%	-3	u	2.6µM*	-2%	-82%
Cc1ccc(C)c(N2CCN(S(=O)(=O)c3ccc4c(c3)CCCN4C(=O)C3CCC3)CC2)c1	x	x	11%	x	1%	x
CCc1nnc(NC(=O)c2ccccc2NC(=O)C2CCN(C(=O)c3ccco3)CC2)s1	x	x	9%	-1%	x	-16%
CCOC(=O)c1c(NC(=O)CCCOc2ccc(Cl)cc2)sc2c1CCC2	x	x	1%	4%	0%	x
COCC(=O)N(CCN(C)C)Cc1cc2cc3c(cc2nc1Cl)OCO3	0%	1	0%	20%	0%	-8%
Cc1nn(CC(=O)N2CCN(c3ccccn3)CC2)c(=O)c2cc3sccc3n12	7%	0	u	29µM*	0%	-8%
